In the supplement of paper PMC6555819:

What was measured:
Experiment in all cases: PBM binding z-score (relative to random genomic background probes); higher = stronger binding; sequences stand for … in GC…GCGATTGACAGCGTAGAATGAAGG
[1] = system: PPARg:RXRa DBDmut IVT, anti-RXR (DBD mutation: RXRa K156A/R161A, NR concentration 270 nM, RXRa partner concentration 90 nM)
Summary of the method: (§1)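 Custom Agilent 4×180K protein-binding microarrays carried double-stranded probes. Their 34-nt variable regions held direct-repeat seeds, single-nucleotide variants, half-site ablations and random human genomic background sequences. Arrays were incubated 1 h with ligand-free nuclear receptor dimers in PBS pH 7.4, 2% milk, 0.02% Triton X-100, 1 mM DTT, 0.2 mg/mL BSA and 0.4 mg/ml salmon testes DNA. Antibodies against each partner (one per run) detected binding, and scanned fluorescence was regression-normalized. Binding z-scores use random background probes as reference.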

[2] = system: PPARg:RXRa IVT, anti-PPARg (NR concentration 270 nM, RXRa partner concentration 90 nM)
Summary of the method: as §1

[3] = system: PPARg DBDmut:RXRa IVT, anti-PPARg (DBD mutation: PPARg1 K132A/R137A, NR concentration 270 nM, RXRa partner concentration 90 nM)
Summary of the method: as §1

[4] = system: PPARg DBDmut IVT, anti-PPARg (DBD mutation: PPARg1 K132A/R137A, NR concentration 270 nM)
Summary of the method: as §1

[5] = system: PPARg homodimer (NR concentration 180 nM)
Summary of the method: as §1

[6] = system: PXR:RXRa (NR concentration 270 nM, RXRa partner concentration 90 nM)
Summary of the method: as §1

[7] = system: PXR homodimer (NR concentration 270 nM)
Summary of the method: as §1

[8] = system: RARa:RXR (NR concentration 270 nM, RXRa partner concentration 90 nM)
Summary of the method: as §1

[9] = system: RARa homodimer (NR concentration 270 nM)
Summary of the method: as §1

[10] = system: RARb:RXRa (NR concentration 270 nM, RXRa partner concentration 90 nM)
Summary of the method: as §1

[11] = system: RARb homodimer (NR concentration 270 nM)
Summary of the method: as §1

[12] = system: RARg:RXRa (NR concentration 270 nM, RXRa partner concentration 90 nM)
Summary of the method: as §1

[13] = system: RARg homodimer (NR concentration 270 nM)
Summary of the method: as §1

[14] = system: RXRa DBDmut IVT, anti-RXR (DBD mutation: RXRa K156A/R161A, NR concentration 90 nM)
Summary of the method: as §1

[15] = system: RXRa homodimer (NR concentration 180 nM)
Summary of the method: as §1

[16] = system: THRa:RXRa (NR concentration 90 nM, RXRa partner concentration 90 nM)
Summary of the method: as §1

[17] = system: THRa homodimer (NR concentration 90 nM)
Summary of the method: as §1

[18] = system: VDR homodimer (NR concentration 270 nM)
Summary of the method: as §1

Sequence | PBM binding z-score [1] | PBM binding z-score [2] | PBM binding z-score [3] | PBM binding z-score [4] | PBM binding z-score [5] | PBM binding z-score [6] | PBM binding z-score [7] | PBM binding z-score [8] | PBM binding z-score [9] | PBM binding z-score [10] | PBM binding z-score [11] | PBM binding z-score [12] | PBM binding z-score [13] | PBM binding z-score [14] | PBM binding z-score [15] | PBM binding z-score [16] | PBM binding z-score [17] | PBM binding z-score [18]
CCTGCAAGGTCATGGTCAGCTAATCTACAGTATG | 2.84 | 3.3 | 1.03 | 1.64 | 3.29 | 4.62 | 0.377 | 5.57 | 1.03 | 5.04 | 4.17 | 6.01 | 6.24 | 3.84 | 6.36 | 4.04 | 2.86 | 2.64
TCATATAGGTAAAGGTGAAAGACGAACGATATGA | 3.92 | 4.19 | 2 | 1.64 | 1.19 | 0.767 | -0.0893 | 1.22 | 0.159 | 1.85 | 0.974 | 1.51 | 1.34 | 0.604 | 1.85 | 1.04 | -0.601 | -0.0355
CTCGAAACGTCGGTTGAGGTGAGTATACGGATAA | -0.197 | -0.061 | 0.192 | 0.207 | 0.264 | 0.0163 | -0.284 | 0.752 | -0.037 | 0.205 | -0.165 | 0.0462 | 0.0959 | -0.0246 | -0.0266 | 2.55 | 1.2 | -0.242
GCGACTGGGGCAAAGCAGGTTACCAGAAGGTTGG | 4.49 | 3.54 | -1.13 | -0.78 | 0.00244 | 0.34 | -0.469 | 0.321 | -0.876 | 1.1 | 1.32 | 0.622 | 0.806 | -0.155 | 0.313 | 2.87 | -0.356 | -0.376
TCGAGTAGGTTAGTCGGGGCATGCAGCCAACATA | 2.41 | 2.26 | 0.028 | -1.65 | -0.293 | -0.00662 | -0.418 | 0.207 | -0.677 | 0.512 | 0.498 | -0.0315 | -0.00519 | 0.0884 | 0.113 | 0.978 | -0.26 | -0.157
TCGAGTAGGTTAGTCGGGGCGTTCAGCCAACATA | 1.73 | 0.976 | -0.368 | -0.973 | -0.66 | -0.237 | -0.771 | -0.294 | -0.96 | 0.0731 | -0.146 | -0.702 | -0.632 | 0.213 | -0.538 | 0.808 | -0.254 | -0.484
CGTCCAAGGTCAGAAGGTCAGTGAAAGCGACGTG | 2.28 | 3.06 | 0.15 | -0.646 | 3.82 | 4.48 | 0.822 | 5.89 | 1.32 | 5.45 | 5.32 | 7.13 | 6.77 | 2.87 | 5.71 | 4.12 | 1.8 | 2.18
CTACCAAGGTGAACAAGGTCGTTGACTACTATTC | 2.76 | 2.84 | 0.603 | 0.324 | 0.75 | 2.98 | 2.72 | 2.61 | 0.269 | 2.29 | 2.28 | 2.17 | 1.67 | 1.6 | 2.34 | 3.49 | 2 | 2.59
TCTTGGAGGACACGAAAGGTCAGAGCTCGACATC | 2.26 | 2.63 | 0.421 | 0.521 | 2.91 | 4.16 | 0.329 | 4.3 | 0.376 | 4.39 | 4.63 | 5.1 | 5.47 | 1.26 | 4.25 | 3.89 | 1.31 | 1.48
GCTGCTAGGTCAGGTTGGTTAGCTAACGGGTACG | 3.18 | 1.92 | -0.902 | -0.404 | 0.608 | 0.32 | -0.467 | 0.712 | -0.719 | 3.07 | 2.43 | 2.43 | 3.37 | 0.744 | 0.769 | 1.77 | 0.549 | 0.682
GCTTGTAGATGAAGGTTAAGAAAGACTAAGCTAA | 0.000874 | 0.405 | 0.135 | -0.0594 | -0.126 | 0.0589 | -0.403 | 0.444 | -0.213 | 0.535 | 0.181 | 0.18 | 0.177 | -0.235 | 0.368 | 0.351 | -0.694 | -0.443
TCAGACACGTGAAGGTAACTCAGGTACGCAGTCG | 2.01 | 0.0169 | -0.15 | -0.175 | 0.0115 | 0.416 | -0.294 | 0.632 | -0.256 | 0.338 | 0.104 | 0.176 | 0.219 | 1.06 | 0.661 | 1.21 | -0.125 | 0.218
AGATCGAGGGCACGCTGAGTTGATAGCAGAGTAG | 3.66 | 3.58 | 1.3 | 0.665 | -0.311 | 1.31 | 0.0547 | 0.734 | -0.531 | 2.42 | 0.796 | 1.71 | 1.86 | 1.57 | 0.933 | 1.63 | -0.107 | 1.65
CCTACTGGGCCACAAAAGGTCATTGATTCAGTGA | 5.38 | 5.41 | 0.516 | 0.121 | 2.8 | 5.02 | 1.16 | 4.9 | 0.618 | 3.95 | 4.58 | 4.47 | 3.91 | 0.362 | 4.76 | 3.73 | 0.921 | 1.92
